Results filed as inconclusive are left out. The source made the active and inactive calls. Unless noted, the call rests on the fitted dose curve.
Legend:
[1] = Nuclear factor erythroid 2-related factor 2/antioxidant responsive element (Nrf2/ARE) small molecule agonists: qHTS cell viability counter screen in human keratinocytes (AID 1919968; active means well fitted cell-killing curve with a large enough effect in the repeat runs; further: nearly all actives have a fitted effect of over 55% in size)
Outline: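 Cells of the KeratinoSens line were plated at 1,500 per well and left for 5 h before compound transfer from DMSO stocks. After a 23 h incubation (37 C, 5% CO2), CellTiter-Fluor was added. Signal was taken as fluorescence intensity 1 h later.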

[2] = Nuclear factor erythroid 2-related factor 2/antioxidant responsive element (Nrf2/ARE) small molecule agonists: luciferase reporter gene qHTS assay in human keratinocytes (AID 1919969); further: nearly all actives have a fitted effect of over 35% in size
[3] = biological target: Gonadotropin-releasing hormone receptor (Homo sapiens) (UniProt P30968); assay: Human gonadotropin-releasing hormone receptor (GnRHR) small molecule agonists, calcium flux assay in GnRHR-HEK293 cells (AID 1920063); further: nearly all actives have a fitted effect of over 35% in size
Outline: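 Compounds dissolved in DMSO are pin-transferred onto dye-loaded GnRHR-HEK293 cells, which were seeded 18 h before at 37 C/5% CO2. Calcium signal is read as fluorescence intensity at 1 s intervals for 3 min.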

[4] = p53 small molecule agonists, cell-based qHTS assay with human liver microsomes (AID 1963577);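 further: p53 response element beta-lactamase reporter cells with liver microsomes plus NADPH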
Outline: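 16 h, 37 C exposure of p53RE-bla cells to compounds with human liver microsomes and NADPH (0.5 mg/mL final each); detection via LiveBLAzer mixture, 2 h dark at room temperature.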

[5] = p53 small molecule agonists, cell-based qHTS assay with rat liver microsomes (AID 1963578)
Outline: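 With rat liver microsomes and NADPH present (0.5 mg/mL final each), p53RE-bla cells are treated with compound for 16 h at 37 C. LiveBLAzer detection mixture is then applied for 2 h at room temperature in the dark.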

[6] = p53 small molecule agonists, cell-based qHTS assay with human liver microsomes: qHTS cell viability counter screen (AID 1963579); further: nearly all actives have a fitted effect of over 45% in size
Outline: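 In this multiplexed counter screen, the reporter plates were subsequently treated with CellTiter-Glo so that cell viability, reflected by luminescence, could be recorded for p53RE-bla cells dosed 16 h with compounds under microsomal activation (HLM and NADPH).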

[7] = p53 small molecule agonists, cell-based qHTS assay with rat liver microsomes: qHTS cell viability counter screen (AID 1963580); further: nearly all actives have a fitted effect of over 45% in size
Outline: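 Cytotoxicity counter screen: intracellular ATP read by CellTiter-Glo luminescence in the p53 reporter wells. HCT-116 p53RE-bla cells were treated for 16 h at 37 C alongside rat liver microsomes and NADPH, each 0.5 mg/mL final.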

[8] = p53 small molecule agonists, cell-based qHTS assay: qHTS cell viability counter screen (AID 1963581); further: nearly all actives have a fitted effect of over 45% in size
Outline: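 ATP content measured by luminescence in HCT-116 p53RE-bla cells treated 16 h at 37 C, same wells as the reporter screen.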

[9] = p53 small molecule agonists, cell-based qHTS assay (AID 1963582; active means well fitted activation curve with a large enough effect in the signal ratio in the repeat runs, not every such curve was filed as active; the % refers to the signal ratio)
Outline: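 16 h compound exposure (37 C) of p53 response element–bla cells, preceded by 5 h recovery at 37 C/5% CO2; read-out via LiveBLAzer B/G FRET substrate, 2 h RT, fluorescence intensity.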

[10] = biological target: 5-hydroxytryptamine receptor 2A (Homo sapiens) (UniProt P28223); assay: 5-hydroxytryptamine receptor 2A (HTR2A) small molecule antagonists, cell-based qHTS assay (AID 1963586); further: nearly all actives have a fitted effect of over 45% in size
Outline: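 CHO cells stably expressing human HTR2A were plated for 18 h at 37 C, then loaded with calcium dye for 1 h. Compounds were preincubated 5 min at room temperature before DOI (4 nM solution) was added. Kinetic fluorescence was read for 3 min.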

[11] = biological target: 5-hydroxytryptamine receptor 2A (Homo sapiens) (UniProt P28223); assay: 5-hydroxytryptamine receptor 2A (HTR2A) small molecule agonists, cell-based qHTS assay (AID 1963587); further: nearly all actives have a fitted effect of over 30% in size
Outline: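 Kinetic calcium-flux fluorescence (2 min, 1 sec intervals) after compound addition in agonist mode. HTR2A-CHO cells were cultured 18 h, then dye-loaded 1 h at 37 C.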

[12] = biological target: Muscarinic acetylcholine receptor M1 (Homo sapiens) (UniProt P11229); assay: Cholinergic receptor muscarinic 1 (CHRM1) small molecule antagonists, cell-based qHTS assay (AID 1963588); further: nearly all actives have a fitted effect of over 40% in size
Outline: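 Compounds were tested at 15 concentrations in three independent runs. Dye-loaded CHRM1-CHO cells were exposed 5 min at room temperature before stimulation by acetylcholine added at 50nM. Intracellular calcium was read kinetically on FDSS for 3 min.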

[13] = biological target: Muscarinic acetylcholine receptor M1 (Homo sapiens) (UniProt P11229); assay: Cholinergic receptor muscarinic 1 (CHRM1) small molecule agonists, cell-based qHTS assay (AID 1963589); further: nearly all actives have a fitted effect of over 35% in size
Outline: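 Homogeneous fluorescence calcium flux, agonist mode. Human M1-expressing CHO cells; compound dosed at 15 concentrations, three independent runs; signal sampled every 1 sec.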

[14] = cAMP Responsive Elements (CRE) small molecule agonists, cell-based qHTS assay (AID 1963590)
Outline: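 HEK 293T cells stably bearing CRE-bla were plated at 2,000 cells per well and rested 18 h. Compounds, positive controls or DMSO were added for 3 h at 37 C. LiveBLAzer B/G substrate was then loaded for 2 h at room temperature.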

[15] = cAMP Responsive Elements (CRE) small molecule antagonists, cell-based qHTS assay (AID 1963591; active means well fitted inhibition curve with a large enough effect in the signal ratio in the repeat runs, not every such curve was filed as active; the % refers to the signal ratio)
Outline: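 First, CRE-bla HEK293T cells settled 18 h at 37 C. Next, compound and 0.25 uM final NKH477 were applied for 3 h. Last, LiveBLAzer B/G substrate was loaded for 2 h at room temperature.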

[16] = biological target: Beta-2 adrenergic receptor (Homo sapiens) (UniProt P07550); assay: Adrenergic beta2 receptor (ADRB2) small molecule antagonists, cell-based qHTS assay (AID 1963592); further: series mostly up to about 92 µM; nearly all actives have a fitted effect of over 50% in size
Outline: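 Assay format: CHO-ADRB2 cells, 18-20hr seeding at 37C/5% CO2, then compound plus 1nM isoproterenol agonist mix for 0.5hr RT. Homogeneous time-resolved fluorescence cAMP detection after 1hr, expressed as 665/615 nm ratio.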

[17] = biological target: Beta-2 adrenergic receptor (Homo sapiens) (UniProt P07550); assay: Adrenergic beta2 receptor (ADRB2) small molecule agonists, cell-based qHTS assay (AID 1963593);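 further: CHO cells stably overexpressing human ADRB2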
Outline: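 CHO cells stably over-expressing ADRB2 were plated overnight at 37C, then dosed with compounds plus a stimulation mix containing 100uM IBMX and 25uM Ro-20-1724 for 0.5hr at room temperature. cAMP was measured by HTRF competition, 1hr.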

[18] = biological target: D(2) dopamine receptor (Homo sapiens) (UniProt P14416); assay: Dopamine D2 receptor (DRD2) small molecule agonists, cell-based qHTS assay (AID 1963594); further: nearly all actives have a fitted effect of over 35% in size
Outline: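 cAMP accumulation in DRD2-HEK293 cells measured by HTRF after 1 h detection; compounds added 10 min before NKH477 (200nM […]) forskolin-analogue stimulation, 30 min at room temperature, with Ro20-1724 present at 0.1 mM final.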

[19] = biological target: D(2) dopamine receptor (Homo sapiens) (UniProt P14416); assay: Dopamine D2 receptor (DRD2) small molecule antagonists, cell-based qHTS assay (AID 1963595; active means well fitted inhibition curve with a large enough effect in the signal ratio in the repeat runs, with a control signal flat; the % refers to the signal ratio)
Outline: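 Antagonist mode in DRD2-HEK293 cells: after compound addition with 0.1 mM Ro20-1724, cells received quinpirole (12 nM) and NKH477 (200 nM) for 30 min at room temperature; HTRF cAMP read after 1 h detection.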

[20] = G protein-coupled receptor (GPCR) small molecule agonists, calcium flux assay: HEK293 wild type cell line counter screen (AID 1920065)
Outline: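 Tox21 10K compounds, 15 concentrations each in triplicate, pin-transferred in DMSO onto dye-loaded cells; kinetic read at 480/540 nm for 3 min, 1 s intervals.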
On the % scale 0 is the no-effect control and ±100 the full control effect.

Sequence of 5-hydroxytryptamine receptor 2A (Homo sapiens) (P28223 whole entry, looked up): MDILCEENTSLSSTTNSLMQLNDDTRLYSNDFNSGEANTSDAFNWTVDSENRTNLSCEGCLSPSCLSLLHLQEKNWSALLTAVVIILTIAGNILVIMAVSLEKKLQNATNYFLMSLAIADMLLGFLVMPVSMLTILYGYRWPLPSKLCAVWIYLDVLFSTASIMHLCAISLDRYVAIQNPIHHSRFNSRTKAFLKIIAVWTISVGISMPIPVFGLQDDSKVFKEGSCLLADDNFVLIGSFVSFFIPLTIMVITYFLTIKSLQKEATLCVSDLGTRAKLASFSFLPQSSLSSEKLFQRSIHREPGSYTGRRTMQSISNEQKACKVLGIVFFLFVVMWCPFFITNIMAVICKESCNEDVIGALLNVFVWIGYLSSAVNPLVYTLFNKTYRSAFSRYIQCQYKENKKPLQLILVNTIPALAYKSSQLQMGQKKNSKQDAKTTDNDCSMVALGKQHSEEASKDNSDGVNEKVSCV
Sequence of Gonadotropin-releasing hormone receptor (Homo sapiens) (P30968 whole entry, looked up): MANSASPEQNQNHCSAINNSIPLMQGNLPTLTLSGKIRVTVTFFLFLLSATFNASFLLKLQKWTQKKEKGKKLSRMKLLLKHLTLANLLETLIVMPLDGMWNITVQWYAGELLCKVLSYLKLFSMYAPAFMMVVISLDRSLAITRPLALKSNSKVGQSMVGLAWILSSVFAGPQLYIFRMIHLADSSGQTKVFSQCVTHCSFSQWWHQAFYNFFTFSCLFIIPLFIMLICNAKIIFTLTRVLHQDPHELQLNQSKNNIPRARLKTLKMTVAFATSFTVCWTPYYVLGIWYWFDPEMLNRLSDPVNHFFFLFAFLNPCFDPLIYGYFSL
Sequence of Beta-2 adrenergic receptor (Homo sapiens) (P07550 whole entry, looked up): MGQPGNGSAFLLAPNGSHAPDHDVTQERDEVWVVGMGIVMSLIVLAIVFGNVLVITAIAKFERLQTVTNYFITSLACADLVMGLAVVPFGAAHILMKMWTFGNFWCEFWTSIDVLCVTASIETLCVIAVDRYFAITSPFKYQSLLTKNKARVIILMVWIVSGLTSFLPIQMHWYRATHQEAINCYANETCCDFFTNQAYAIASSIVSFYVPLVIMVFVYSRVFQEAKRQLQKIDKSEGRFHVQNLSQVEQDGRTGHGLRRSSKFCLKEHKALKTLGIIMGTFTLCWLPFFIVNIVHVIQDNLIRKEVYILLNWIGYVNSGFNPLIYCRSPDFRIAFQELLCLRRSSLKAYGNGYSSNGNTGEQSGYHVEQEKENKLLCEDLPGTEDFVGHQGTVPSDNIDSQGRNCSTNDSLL
Sequence of Muscarinic acetylcholine receptor M1 (Homo sapiens) (P11229 whole entry, looked up): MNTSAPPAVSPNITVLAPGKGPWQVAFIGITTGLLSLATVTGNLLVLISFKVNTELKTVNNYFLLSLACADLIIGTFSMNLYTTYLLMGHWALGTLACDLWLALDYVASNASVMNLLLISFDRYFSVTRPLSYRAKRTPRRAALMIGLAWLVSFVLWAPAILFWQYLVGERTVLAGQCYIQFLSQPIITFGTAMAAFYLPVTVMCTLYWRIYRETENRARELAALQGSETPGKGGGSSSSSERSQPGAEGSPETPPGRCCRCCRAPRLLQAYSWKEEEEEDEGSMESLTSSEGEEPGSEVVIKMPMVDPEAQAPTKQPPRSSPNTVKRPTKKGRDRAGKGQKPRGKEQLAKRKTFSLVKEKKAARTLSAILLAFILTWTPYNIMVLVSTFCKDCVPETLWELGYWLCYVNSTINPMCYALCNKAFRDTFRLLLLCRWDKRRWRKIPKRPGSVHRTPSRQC
Sequence of D(2) dopamine receptor (Homo sapiens) (P14416 whole entry, looked up): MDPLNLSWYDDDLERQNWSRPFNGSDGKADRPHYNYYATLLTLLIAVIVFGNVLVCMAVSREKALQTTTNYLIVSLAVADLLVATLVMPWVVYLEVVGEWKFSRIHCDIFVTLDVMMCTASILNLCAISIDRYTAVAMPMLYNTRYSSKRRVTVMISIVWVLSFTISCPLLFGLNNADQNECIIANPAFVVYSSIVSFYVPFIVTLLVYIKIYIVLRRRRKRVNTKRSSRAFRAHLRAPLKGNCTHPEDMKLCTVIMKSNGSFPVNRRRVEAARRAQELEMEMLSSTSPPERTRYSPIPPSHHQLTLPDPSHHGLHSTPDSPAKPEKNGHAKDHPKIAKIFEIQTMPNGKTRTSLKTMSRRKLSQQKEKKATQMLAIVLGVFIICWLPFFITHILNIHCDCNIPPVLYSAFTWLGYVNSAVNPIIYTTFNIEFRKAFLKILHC

CC(=O)c1ccc(O)c(C(N)=O)c1
inactive: Potency [1] | Potency [2] | Potency [3] | Potency [4] | Potency [5] | Potency [6] | Potency [7] | Potency [8] | Potency [9] | Potency [10] | Potency [11] | Potency [12] | Potency [13] | Potency [14] | Potency [15] | Potency [16] | Potency [17] | Potency [18] | Potency [19]

CC(=O)CC(=O)Nc1ccccc1C
inactive: Potency [1] | Potency [2] | Potency [20] | Potency [4] | Potency [5] | Potency [6] | Potency [7] | Potency [8] | Potency [9] | Potency [10] | Potency [12] | Potency [14] | Potency [15] | Potency [16] | Potency [17] | Potency [18] | Potency [19]

CC(=O)OCc1ccccc1
inactive: Potency [1] | Potency [2] | Potency [3] | Potency [20] | Potency [6] | Potency [8] | Potency [10] | Potency [11] | Potency [12] | Potency [13] | Potency [14] | Potency [15] | Potency [16] | Potency [17] | Potency [18] | Potency [19]

C/C=C/c1ccc(OC)c(OC)c1
inactive: Potency [1] | Potency [2] | Potency [20] | Potency [4] | Potency [5] | Potency [6] | Potency [7] | Potency [8] | Potency [9] | Potency [10] | Potency [11] | Potency [12] | Potency [13] | Potency [14] | Potency [15] | Potency [16] | Potency [17] | Potency [18] | Potency [19]

C=CC(=O)NCOCCCC
inactive: Potency [1] | Potency [2] | Potency [3] | Potency [20] | Potency [6] | Potency [7] | Potency [8] | Potency [10] | Potency [11] | Potency [13] | Potency [14] | Potency [15] | Potency [16] | Potency [17] | Potency [18] | Potency [19]

c1ccc2ncccc2c1
inactive: Potency [1] | Potency [2] | Potency [20] | Potency [4] | Potency [5] | Potency [6] | Potency [7] | Potency [8] | Potency [9] | Potency [10] | Potency [11] | Potency [12] | Potency [13] | Potency [14] | Potency [15] | Potency [16] | Potency [18] | Potency [19]

N#CCC(=O)O
inactive: Potency [1] | Potency [2] | Potency [20] | Potency [4] | Potency [5] | Potency [6] | Potency [7] | Potency [8] | Potency [9] | Potency [10] | Potency [11] | Potency [12] | Potency [13] | Potency [14] | Potency [15] | Potency [16] | Potency [17] | Potency [18] | Potency [19]

CC(C)C(=O)c1c(C(C)C)nn2ccccc12
inactive: Potency [1] | Potency [2] | Potency [20] | Potency [4] | Potency [5] | Potency [6] | Potency [7] | Potency [8] | Potency [9] | Potency [11] | Potency [12] | Potency [13] | Potency [14] | Potency [16] | Potency [17] | Potency [18]

C=C(C)[C@@H]1CCC2=CC(=O)C[C@@H](C)[C@]2(C)C1
inactive: Potency [1] | Potency [2] | Potency [20] | Potency [4] | Potency [5] | Potency [6] | Potency [7] | Potency [8] | Potency [9] | Potency [10] | Potency [11] | Potency [12] | Potency [13] | Potency [14] | Potency [15] | Potency [16] | Potency [17] | Potency [18] | Potency [19]

C[Si](C)(C)O[Si](C)(C)O[Si](C)(C)C
inactive: Potency [1] | Potency [2] | Potency [20] | Potency [4] | Potency [5] | Potency [6] | Potency [7] | Potency [8] | Potency [9] | Potency [10] | Potency [11] | Potency [12] | Potency [13] | Potency [14] | Potency [15] | Potency [16] | Potency [18] | Potency [19]

CC(C)(C)CC(C)(C)c1ccc(Nc2ccc(C(C)(C)CC(C)(C)C)cc2)cc1
inactive: activity change, negative = cytotoxicity [1] 0.0348% [at 8.39 µM] | activity, positive = activation [2] -1.24% [at 8.39 µM] | activation [20] -0.517% [at 5.23 µM] | activation [4] -1.73% [at 5.99 µM] | activation [5] -0.0551% [at 5.99 µM] | activity change, negative = cytotoxicity [6] -1.28% [at 5.99 µM] | activity change, negative = cytotoxicity [7] -9.33% [at 5.99 µM] | activity change, negative = cytotoxicity [8] 0.663% [at 5.99 µM] | activation [9] 4.39% [at 5.99 µM] | activity, negative = inhibition [10] -0.349% [at 5.62 µM] | activation [11] 5.4% [at 7.02 µM] | activity, negative = inhibition [12] -10.6% [at 5.58 µM] | activation [13] 0.016% [at 6.97 µM] | activation [14] -1.83% [at 8.39 µM] | activity change, negative = inhibition [16] -0.838% [at 8.39 µM] | activation [17] 6.6% [at 8.39 µM] | activation [18] 1.28% [at 8.39 µM] | activity change, negative = inhibition [19] -0.278% [at 8.38 µM]

CC(=O)N[C@H]1[C@H]([C@H](O)[C@H](O)CO)OC(C(=O)O)=C[C@@H]1N=C(N)N
inactive: Potency [1] | Potency [2] | Potency [3] | Potency [5] | Potency [6] | Potency [7] | Potency [8] | Potency [9] | Potency [10] | Potency [11] | Potency [12] | Potency [13] | Potency [14] | Potency [15] | Potency [16] | Potency [17] | Potency [18] | Potency [19]

CC1=CC[C@@H](C(C)(C)O)CC1
inactive: Potency [1] | Potency [2] | Potency [20] | Potency [4] | Potency [5] | Potency [6] | Potency [7] | Potency [8] | Potency [9] | Potency [10] | Potency [11] | Potency [12] | Potency [13] | Potency [14] | Potency [15] | Potency [16] | Potency [17] | Potency [18] | Potency [19]
